Measurements as given in the supplement of paper PMC10849652.
The full data set covers some 7,900 targets. This sample favours those with a hit. About 0.6% of all pairs of compound and target were hits.

These targets were tested with CCCS(=O)(=O)Nc1ccc(F)c(C(=O)c2c[nH]c3ncc(Cl)cc23)c1F (assay: log2 fold change, soluble protein after heating vs DMSO (PISA); higher = thermal stabilisation; K562 cells, 10 uM, 30 min; active = over 0.2 and 3.5 SD of the protein, either way, in both replicates (recomputed)).
In short: (§1)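 K562 cells at 2×10^6 cells/mL were exposed to 10 μM compound for 30 min, then aliquots were heated for 3 min across 48°C-58°C, pooled, and extracted in PBS containing 0.5% NP-40 at 4°C. The supernatant after 21,000xg for 90 min was taken as soluble protein and measured by TMTpro 16plex LC-MS/MS with channel sums equalised. Thermal stability is reported relative to control samples, with values from duplicates. Fold changes are given on a log2 scale.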

Chain of UniProt Q8IWA5 (Q8IWA5 whole entry, looked up): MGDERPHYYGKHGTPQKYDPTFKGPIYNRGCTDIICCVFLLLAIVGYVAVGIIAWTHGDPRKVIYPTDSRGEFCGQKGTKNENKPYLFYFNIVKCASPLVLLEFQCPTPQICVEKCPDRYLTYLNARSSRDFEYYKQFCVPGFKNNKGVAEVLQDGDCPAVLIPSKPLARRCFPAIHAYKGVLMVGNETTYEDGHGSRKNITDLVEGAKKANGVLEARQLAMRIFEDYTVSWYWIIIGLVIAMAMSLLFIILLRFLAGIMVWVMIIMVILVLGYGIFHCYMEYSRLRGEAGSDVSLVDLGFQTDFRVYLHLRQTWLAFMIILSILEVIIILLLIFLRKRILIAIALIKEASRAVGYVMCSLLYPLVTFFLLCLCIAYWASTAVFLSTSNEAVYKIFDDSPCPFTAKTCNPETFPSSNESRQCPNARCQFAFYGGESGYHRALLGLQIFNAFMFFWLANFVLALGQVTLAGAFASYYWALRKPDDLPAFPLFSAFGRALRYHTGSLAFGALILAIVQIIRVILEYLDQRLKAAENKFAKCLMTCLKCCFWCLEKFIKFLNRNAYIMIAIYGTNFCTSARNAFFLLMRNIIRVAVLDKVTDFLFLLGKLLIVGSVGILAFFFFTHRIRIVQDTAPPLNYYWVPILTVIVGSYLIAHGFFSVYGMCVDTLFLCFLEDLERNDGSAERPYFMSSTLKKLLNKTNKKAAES
Chain of UniProt P78383 (P78383 whole entry, looked up): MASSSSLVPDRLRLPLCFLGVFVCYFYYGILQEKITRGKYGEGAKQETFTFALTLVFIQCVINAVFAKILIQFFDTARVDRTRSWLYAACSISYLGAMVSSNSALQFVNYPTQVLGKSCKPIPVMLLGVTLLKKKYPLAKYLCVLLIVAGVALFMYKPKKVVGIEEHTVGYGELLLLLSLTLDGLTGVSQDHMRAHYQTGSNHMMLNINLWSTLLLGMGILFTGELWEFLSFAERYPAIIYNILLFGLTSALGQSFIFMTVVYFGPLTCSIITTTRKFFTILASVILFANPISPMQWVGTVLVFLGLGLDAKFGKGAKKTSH
Chain of UniProt Q9Y2H1 (Q9Y2H1 whole entry, looked up): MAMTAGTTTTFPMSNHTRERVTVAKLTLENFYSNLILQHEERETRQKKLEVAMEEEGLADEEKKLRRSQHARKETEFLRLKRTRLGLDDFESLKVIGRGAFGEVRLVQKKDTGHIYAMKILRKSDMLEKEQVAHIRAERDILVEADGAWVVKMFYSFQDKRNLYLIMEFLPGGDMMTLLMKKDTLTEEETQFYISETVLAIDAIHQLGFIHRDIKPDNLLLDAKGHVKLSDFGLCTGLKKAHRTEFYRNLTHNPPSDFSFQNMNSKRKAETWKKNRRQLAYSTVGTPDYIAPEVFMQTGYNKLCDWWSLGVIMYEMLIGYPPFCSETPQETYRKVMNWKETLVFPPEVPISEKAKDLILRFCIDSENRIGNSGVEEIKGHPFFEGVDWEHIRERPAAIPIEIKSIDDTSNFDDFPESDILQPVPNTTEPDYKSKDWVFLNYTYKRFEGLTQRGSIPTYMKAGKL
Chain of UniProt Q5JUR7 (Q5JUR7 whole entry, looked up): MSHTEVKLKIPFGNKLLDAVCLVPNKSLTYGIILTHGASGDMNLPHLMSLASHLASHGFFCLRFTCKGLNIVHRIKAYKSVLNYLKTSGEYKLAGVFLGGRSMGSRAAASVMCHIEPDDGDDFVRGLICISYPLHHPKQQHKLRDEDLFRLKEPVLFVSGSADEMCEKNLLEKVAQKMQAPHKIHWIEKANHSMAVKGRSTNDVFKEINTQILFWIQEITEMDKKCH
Chain of UniProt Q13247 (Q13247 whole entry, looked up): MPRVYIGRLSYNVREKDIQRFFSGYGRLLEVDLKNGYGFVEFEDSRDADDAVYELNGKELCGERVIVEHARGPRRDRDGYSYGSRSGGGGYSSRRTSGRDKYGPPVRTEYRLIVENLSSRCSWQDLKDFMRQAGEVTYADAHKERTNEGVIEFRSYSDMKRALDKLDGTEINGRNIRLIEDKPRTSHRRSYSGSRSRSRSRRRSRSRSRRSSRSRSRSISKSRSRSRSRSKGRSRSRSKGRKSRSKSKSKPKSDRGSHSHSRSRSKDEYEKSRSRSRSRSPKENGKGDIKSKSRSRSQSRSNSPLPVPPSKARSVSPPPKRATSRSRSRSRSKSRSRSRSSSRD
Chain of UniProt Q9Y6J9 (Q9Y6J9 whole entry, looked up): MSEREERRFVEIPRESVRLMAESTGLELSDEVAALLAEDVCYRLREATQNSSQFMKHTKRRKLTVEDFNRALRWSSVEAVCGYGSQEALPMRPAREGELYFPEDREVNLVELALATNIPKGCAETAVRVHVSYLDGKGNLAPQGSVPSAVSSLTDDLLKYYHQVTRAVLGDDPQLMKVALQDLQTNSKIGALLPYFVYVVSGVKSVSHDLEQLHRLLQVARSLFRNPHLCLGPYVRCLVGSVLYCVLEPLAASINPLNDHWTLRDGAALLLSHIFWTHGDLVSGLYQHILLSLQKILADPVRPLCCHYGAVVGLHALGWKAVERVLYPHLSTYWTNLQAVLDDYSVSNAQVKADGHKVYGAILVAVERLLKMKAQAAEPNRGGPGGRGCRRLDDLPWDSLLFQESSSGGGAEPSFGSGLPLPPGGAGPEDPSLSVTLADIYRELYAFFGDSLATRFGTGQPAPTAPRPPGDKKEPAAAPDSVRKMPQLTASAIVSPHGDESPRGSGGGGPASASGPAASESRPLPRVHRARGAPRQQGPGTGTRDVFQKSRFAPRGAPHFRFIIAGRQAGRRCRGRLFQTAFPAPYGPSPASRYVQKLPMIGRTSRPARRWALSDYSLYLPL
Chain of UniProt Q93075 (Q93075 whole entry, looked up): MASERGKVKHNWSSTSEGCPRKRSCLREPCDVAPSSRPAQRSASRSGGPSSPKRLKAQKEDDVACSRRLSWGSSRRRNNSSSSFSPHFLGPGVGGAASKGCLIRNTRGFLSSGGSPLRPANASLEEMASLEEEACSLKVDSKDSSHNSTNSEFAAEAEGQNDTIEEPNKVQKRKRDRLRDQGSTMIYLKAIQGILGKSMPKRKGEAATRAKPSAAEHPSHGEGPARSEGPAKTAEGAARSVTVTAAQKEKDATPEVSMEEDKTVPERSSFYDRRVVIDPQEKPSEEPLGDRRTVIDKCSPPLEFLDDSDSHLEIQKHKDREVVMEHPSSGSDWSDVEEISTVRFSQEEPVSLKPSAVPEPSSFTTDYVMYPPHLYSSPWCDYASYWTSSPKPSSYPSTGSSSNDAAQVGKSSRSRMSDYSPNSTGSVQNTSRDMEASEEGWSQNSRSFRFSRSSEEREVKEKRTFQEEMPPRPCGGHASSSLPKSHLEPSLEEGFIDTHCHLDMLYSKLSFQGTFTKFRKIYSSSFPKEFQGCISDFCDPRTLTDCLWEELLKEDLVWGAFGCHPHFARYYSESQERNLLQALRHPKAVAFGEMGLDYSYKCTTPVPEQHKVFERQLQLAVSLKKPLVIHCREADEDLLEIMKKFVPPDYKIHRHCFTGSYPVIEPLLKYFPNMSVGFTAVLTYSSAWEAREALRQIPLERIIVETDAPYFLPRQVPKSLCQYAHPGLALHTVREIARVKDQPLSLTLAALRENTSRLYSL
Chain of UniProt Q6J4K2 (Q6J4K2 whole entry, looked up): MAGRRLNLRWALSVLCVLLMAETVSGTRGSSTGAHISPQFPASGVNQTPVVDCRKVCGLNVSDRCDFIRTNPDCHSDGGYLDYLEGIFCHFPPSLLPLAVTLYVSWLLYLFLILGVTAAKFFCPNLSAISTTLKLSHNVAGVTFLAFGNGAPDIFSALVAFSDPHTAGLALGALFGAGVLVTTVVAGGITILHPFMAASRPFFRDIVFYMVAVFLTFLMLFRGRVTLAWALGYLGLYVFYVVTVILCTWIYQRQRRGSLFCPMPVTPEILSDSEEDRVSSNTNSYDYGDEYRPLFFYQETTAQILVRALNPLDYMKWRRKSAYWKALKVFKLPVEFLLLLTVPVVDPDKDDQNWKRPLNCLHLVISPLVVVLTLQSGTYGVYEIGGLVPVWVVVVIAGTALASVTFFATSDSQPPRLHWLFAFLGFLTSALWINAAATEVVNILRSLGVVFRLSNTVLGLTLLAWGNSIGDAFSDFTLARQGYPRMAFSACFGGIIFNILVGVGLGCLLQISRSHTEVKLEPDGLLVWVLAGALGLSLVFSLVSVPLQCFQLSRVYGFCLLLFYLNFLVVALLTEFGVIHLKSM
Chain of UniProt Q9NXE4 (Q9NXE4 whole entry, looked up): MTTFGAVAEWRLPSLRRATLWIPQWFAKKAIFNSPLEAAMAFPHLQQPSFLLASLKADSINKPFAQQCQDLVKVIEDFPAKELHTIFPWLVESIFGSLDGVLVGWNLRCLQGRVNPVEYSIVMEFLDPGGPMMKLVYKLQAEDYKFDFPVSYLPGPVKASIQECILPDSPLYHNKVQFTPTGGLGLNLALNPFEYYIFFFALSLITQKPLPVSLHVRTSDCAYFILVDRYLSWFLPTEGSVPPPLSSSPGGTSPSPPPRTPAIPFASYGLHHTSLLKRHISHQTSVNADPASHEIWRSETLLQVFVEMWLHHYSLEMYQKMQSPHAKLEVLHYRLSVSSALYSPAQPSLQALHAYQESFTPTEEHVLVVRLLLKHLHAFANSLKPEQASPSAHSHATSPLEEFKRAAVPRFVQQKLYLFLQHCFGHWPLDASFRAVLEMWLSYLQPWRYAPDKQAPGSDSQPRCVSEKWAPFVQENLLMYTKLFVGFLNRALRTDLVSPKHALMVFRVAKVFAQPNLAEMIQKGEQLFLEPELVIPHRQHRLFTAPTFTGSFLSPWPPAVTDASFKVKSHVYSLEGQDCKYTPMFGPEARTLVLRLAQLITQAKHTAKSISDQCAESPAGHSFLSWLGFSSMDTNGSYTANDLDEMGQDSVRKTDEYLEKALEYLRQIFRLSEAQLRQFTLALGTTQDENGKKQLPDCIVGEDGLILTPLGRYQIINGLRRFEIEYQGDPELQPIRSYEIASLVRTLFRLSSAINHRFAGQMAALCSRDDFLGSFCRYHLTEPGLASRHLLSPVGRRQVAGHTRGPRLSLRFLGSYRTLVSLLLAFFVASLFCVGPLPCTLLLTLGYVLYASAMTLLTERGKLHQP

Row | Target | log2 fold change
1 | TAOK2 (UniProt Q9UL54) | 0.051 (inactive)
2 | SMPD4 isoform 2 (UniProt Q9NXE4) | 0.099 (inactive)
3 | SLC8B1 (UniProt Q6J4K2) | -0.021 (inactive)
4 | SYK (UniProt P43405) | -0.058 (inactive)
5 | TEX30 (UniProt Q5JUR7) | 0.037 (inactive)
6 | TATDN2 (UniProt Q93075) | 0.019 (inactive)
7 | SNX2 isoform 2 (UniProt O60749) | -0.144 (inactive)
8 | SNRK (UniProt Q9NRH2) | 0.07 (inactive)
9 | SRSF6 (UniProt Q13247) | -0.058 (inactive)
10 | TM7SF2 (UniProt O76062) | 0.123 (inactive)
11 | TAF6L (UniProt Q9Y6J9) | -0.059 (inactive)
12 | TBP (UniProt P20226) | -0.026 (inactive)
13 | STK11IP (UniProt Q8N1F8) | 0.061 (inactive)
14 | SLC9A6 isoform 3 (UniProt Q92581) | -0.152 (inactive)

Each target was assayed with CCCc1cc(C)[nH]c(=O)c1CNC(=O)c1cc(-c2ccnc(N3CCN(C)CC3)c2)cc2c1cnn2C(C)C in the same assay as above.
In short: as §1

Row | Target | log2 fold change
15 | TAOK2 (UniProt Q9UL54) | 0.007 (inactive)
16 | SMPD4 isoform 2 (UniProt Q9NXE4) | -0.035 (inactive)
17 | SMDT1 (UniProt Q9H4I9) | -0.127 (inactive)
18 | SLC35B1 isoform 2 (UniProt P78383) | -0.221 (inactive)
19 | SSB (UniProt E7ERC4) | 0.283 (inactive)
20 | SLC44A2 isoform 2 (UniProt Q8IWA5) | -0.029 (inactive)
21 | TEX30 (UniProt Q5JUR7) | -0.119 (inactive)
22 | TCOF1 isoform 6 (UniProt Q13428) | 0.545 (inactive)
23 | SLC35B4 (UniProt Q969S0) | -0.002 (inactive)
24 | SYNE1 (UniProt Q8NF91) | -0.044 (inactive)
25 | SPIRE1 (UniProt Q08AE8) | -0.062 (inactive)
26 | TC2N (UniProt Q8N9U0) | -0.098 (inactive)
27 | TBC1D2 (UniProt Q9BYX2) | 0.11 (inactive)
28 | SREBF1 isoform 4 (UniProt P36956) | -0.932 (active)
29 | STK38L (UniProt Q9Y2H1) | 0.079 (inactive)
30 | SRSF6 (UniProt Q13247) | 0.104 (inactive)
31 | SSBP4 (UniProt U3KPY3) | -0.028 (inactive)
32 | TAF6L (UniProt Q9Y6J9) | 0.091 (inactive)
33 | SPAG9 isoform 4 (UniProt O60271) | 0.028 (inactive)
34 | TBP (UniProt P20226) | -0.154 (inactive)
35 | STK11IP (UniProt Q8N1F8) | 0.063 (inactive)
36 | THAP9 (UniProt Q9H5L6) | -0.463 (inactive)

The targets below were run with CCN(CC)Cc1ccc2cc(COC(=O)Nc3ccc(C(=O)NO)cc3)ccc2c1 [givinostat] in the same assay as above.
In short: as §1

Row | Target | log2 fold change
37 | TAOK2 (UniProt Q9UL54) | -0.363 (inactive)
38 | SLC8B1 (UniProt Q6J4K2) | 0.069 (inactive)
39 | SYK (UniProt P43405) | 0.307 (inactive)
40 | SLC35B1 isoform 2 (UniProt P78383) | 0.069 (inactive)
41 | SLC44A2 isoform 2 (UniProt Q8IWA5) | -0.027 (inactive)
42 | TEX30 (UniProt Q5JUR7) | -0.146 (inactive)
43 | TCOF1 isoform 6 (UniProt Q13428) | -0.024 (inactive)
44 | SLC35B4 (UniProt Q969S0) | 0.077 (inactive)
45 | STK17B (UniProt O94768) | 0.16 (inactive)
46 | SYNE1 (UniProt Q8NF91) | 0.199 (inactive)
47 | SPIRE1 (UniProt Q08AE8) | 0.185 (inactive)
48 | TATDN2 (UniProt Q93075) | -0.004 (inactive)
49 | SLC46A1 (UniProt Q96NT5) | 0.011 (inactive)
50 | TCOF1 isoform 3 (UniProt Q13428) | 0.047 (inactive)
51 | SLC39A1 (UniProt Q9NY26) | -0.157 (inactive)
52 | SPIN4 (UniProt Q56A73) | -0.245 (inactive)
53 | SREBF1 isoform 4 (UniProt P36956) | 0.051 (inactive)
54 | STK38L (UniProt Q9Y2H1) | -0.016 (inactive)
55 | SRSF6 (UniProt Q13247) | 0.019 (inactive)
56 | TM7SF2 (UniProt O76062) | 0.18 (inactive)
57 | TAF6L (UniProt Q9Y6J9) | 0.075 (inactive)
58 | TDP1 (UniProt Q9NUW8) | 0.112 (inactive)
59 | SPAG9 isoform 4 (UniProt O60271) | 0.021 (inactive)
60 | STK11IP (UniProt Q8N1F8) | -0.017 (inactive)
61 | SLC9A6 isoform 3 (UniProt Q92581) | -0.021 (inactive)

What follows are targets tested with CCN(CCCOc1ccc2c(Nc3cc(CC(=O)Nc4cccc(F)c4)[nH]n3)ncnc2c1)CCOP(=O)(O)O [barasertib] in the same assay as above.
In short: as §1

Row | Target | log2 fold change
62 | SMPD4 isoform 2 (UniProt Q9NXE4) | 0.034 (inactive)
63 | SLC8B1 (UniProt Q6J4K2) | -0.167 (inactive)
64 | SMDT1 (UniProt Q9H4I9) | -0.021 (inactive)
65 | SYK (UniProt P43405) | -0.094 (inactive)
66 | SLC35B1 isoform 2 (UniProt P78383) | -0.055 (inactive)
67 | SLC44A2 isoform 2 (UniProt Q8IWA5) | -0.012 (inactive)
68 | TEX30 (UniProt Q5JUR7) | 0.019 (inactive)
69 | TCOF1 isoform 6 (UniProt Q13428) | 0.008 (inactive)
70 | SLC35B4 (UniProt Q969S0) | -0.01 (inactive)
71 | STK17B (UniProt O94768) | 0.29 (inactive)
72 | SYNE1 (UniProt Q8NF91) | 0.047 (inactive)
73 | SPIRE1 (UniProt Q08AE8) | -0.014 (inactive)
74 | TATDN2 (UniProt Q93075) | 0.126 (inactive)
75 | SNX2 isoform 2 (UniProt O60749) | -0.054 (inactive)
76 | SREBF1 isoform 4 (UniProt P36956) | -0.071 (inactive)
77 | STK38L (UniProt Q9Y2H1) | 0.064 (inactive)
78 | SRSF6 (UniProt Q13247) | -0.059 (inactive)
79 | SPAG9 isoform 4 (UniProt O60271) | 0.176 (inactive)
80 | TBP (UniProt P20226) | -0.067 (inactive)
81 | STK11IP (UniProt Q8N1F8) | 0.008 (inactive)
82 | SLC9A6 isoform 3 (UniProt Q92581) | 0.109 (inactive)
83 | THAP9 (UniProt Q9H5L6) | 0.121 (inactive)
